Drawing on PubChem BioAssay (Tox21), this text covers Potency and max response for 13 molecules.

Where “and” joins values, the source holds several entries; their conditions need not be identical. Identical values can stand only once. Results filed as inconclusive are left out. The source holds several records for some structures; these can differ, active in one and inactive in another. Calls of active or inactive are those of the source. Calls come from the whole dose curve; as a rule, active = well fitted curve in the direction sought with a large enough effect in the repeat runs; inconclusive = weak or mixed curves; inactive = no such curve, though single readings can be large; an effect the other way counts as inactive or inconclusive.

Assay [1] can be described thus: qHTS RealTime-Glo MT Cell Viability Assay in HepG2 cells - 40 hour (AID 1224870). Note: nearly all actives have a fitted effect of over 50% in size. Note: potency is the fitted concentration of half-maximal effect. Put shortly: (§1)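 Real-time viability: cells seeded at 600 per well together with NanoLuc and cell-permeant prosubstrate, compounds added after 5 h incubation. Luminescence tracked at 0, 8, 16, 24, 32 and 40 h of exposure.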
Background: Quantitative high-throughput screening tests each substance at several concentrations.

The nature of assay [2]: A CellTox Green Cytotoxicity Assay to monitor cytotoxicity in HEK293 cells - 40 hour (AID 1224871). Note: nearly all actives have a fitted effect of over 45% in size. Note: potency is the fitted concentration of half-maximal effect. Put shortly:
(§2)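 Real-time, in one plate: 600 HEK293 cells/well with dead-cell DNA dye, pinned compound after 5 h, 37 C incubation over 40 h; viable cells give no appreciable fluorescence.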

The nature of assay [3]: qHTS RealTime-Glo MT Cell Viability Assay in HEK293 cells - 16 hour (AID 1224872). Note: nearly all actives have a fitted effect of over 50% in size. Note: potency is the fitted concentration of half-maximal effect. Put shortly:
(§3)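 Luminescence generated by NanoLuc from substrate produced by living HEK293 cells served as the viability signal. Each value reflects the reading at its stated time point during continuous 40 h compound exposure at 37 C.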

Assay [4] in a line: qHTS RealTime-Glo MT Cell Viability Assay in HepG2 cells - 8 hour (AID 1224873). Note: nearly all actives have a fitted effect of over 55% in size. Note: potency is the fitted concentration of half-maximal effect. Summed up: as §1
Assay [5] can be described thus: qHTS RealTime-Glo MT Cell Viability Assay in HEK293 cells - 40 hour (AID 1224874). Note: nearly all actives have a fitted effect of over 50% in size. As to conditions: RealTime-Glo luminescence; max response: stronger effect = lower value. Put shortly:
(§4)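 Kinetic, non-lysing viability readout. Seed HEK293 (600/well) with reagent, incubate 5 h at 37 C/5% CO2, pin 23 nL compound in DMSO, incubate at 37 C, read luminescence at 0, 8, 16, 24, 32, 40 h.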

Assay [6] can be described thus: A CellTox Green Cytotoxicity Assay to monitor cytotoxicity in HEK293 cells - 24 hour (AID 1224875). Note: series mostly up to about 77 µM; nearly all actives have a fitted effect of over 45% in size. Summed up:
as §2

The nature of assay [7]: A CellTox Green Cytotoxicity Assay to monitor cytotoxicity in HepG2 cells - 16 hour (AID 1224876). Note: nearly all actives have a fitted effect of over 45% in size. Put shortly: (§5)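 Cytotoxicity was tracked as dead-cell DNA fluorescence in HepG2 cells treated with test compounds at 37 C; each time-point value comes from one kinetic series spanning 0, 8, 16, 24, 32 and 40 h.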
Assay [8] can be described thus: A CellTox Green Cytotoxicity Assay to monitor cytotoxicity in HepG2 cells - 24 hour (AID 1224878). Note: nearly all actives have a fitted effect of over 45% in size. Note: potency is the fitted concentration of half-maximal effect. Summed up:
as §5

Assay [9] can be described thus: A CellTox Green Cytotoxicity Assay to monitor cytotoxicity in HepG2 cells - 40 hour (AID 1224879). Note: nearly all actives have a fitted effect of over 40% in size. Note: potency is the fitted concentration of half-maximal effect. Summed up:
as §5

A short description of assay [10]: qHTS RealTime-Glo MT Cell Viability Assay in HEK293 cells - 0 hour (AID 1224880). Note: nearly all actives have a fitted effect of over 45% in size. Note: potency is the fitted concentration of half-maximal effect. Summed up: as §4
Assay [11] in a line: A CellTox Green Cytotoxicity Assay to monitor cytotoxicity in HEK293 cells - 32 hour (AID 1224881). Note: nearly all actives have a fitted effect of over 40% in size. Note: potency is the fitted concentration of half-maximal effect. Summed up:
as §2

The nature of assay [12]: A CellTox Green Cytotoxicity Assay to monitor cytotoxicity in HepG2 cells - 0 hour (AID 1224882). Note: nearly all actives have a fitted effect of over 35% in size. Note: potency is the fitted concentration of half-maximal effect. Put shortly: as §5
Assay [13] can be described thus: A CellTox Green Cytotoxicity Assay to monitor cytotoxicity in HepG2 cells - 32 hour (AID 1224883). Note: nearly all actives have a fitted effect of over 50% in size. Note: potency is the fitted concentration of half-maximal effect. Summed up: as §5
The nature of assay [14]: A CellTox Green Cytotoxicity Assay to monitor cytotoxicity in HEK293 cells - 8 hour (AID 1224884). Note: nearly all actives have a fitted effect of over 35% in size. Note: potency is the fitted concentration of half-maximal effect. Put shortly:
as §2

A short description of assay [15]: qHTS RealTime-Glo MT Cell Viability Assay in HepG2 cells - 16 hour (AID 1224885). Note: nearly all actives have a fitted effect of over 50% in size. Note: potency is the fitted concentration of half-maximal effect. Put shortly: (§6)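 Tox21 10K library screened in qHTS format on HepG2 cells carrying RealTime-Glo reagents. Compounds were added after a 5 h preincubation, and the luminescent signal from continuous culture was measured repeatedly during 40 h treatment.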
Assay [16] can be described thus: qHTS RealTime-Glo MT Cell Viability Assay in HEK293 cells - 24 hour (AID 1224886). Note: nearly all actives have a fitted effect of over 50% in size. Note: potency is the fitted concentration of half-maximal effect. Put shortly:
as §3

Assay [17] is described as follows: A CellTox Green Cytotoxicity Assay to monitor cytotoxicity in HEK293 cells - 16 hour (AID 1224888). Note: nearly all actives have a fitted effect of over 35% in size. Put shortly:
as §2

Assay [18] is described as follows: qHTS RealTime-Glo MT Cell Viability Assay in HepG2 cells - 0 hour (AID 1224889). Note: nearly all actives have a fitted effect of over 50% in size. Note: potency is the fitted concentration of half-maximal effect. Put shortly: as §6
The nature of assay [19]: qHTS RealTime-Glo MT Cell Viability Assay in HEK293 cells - 8 hour (AID 1224887). Put shortly: as §4
The nature of assay [20]: qHTS RealTime-Glo MT Cell Viability Assay in HepG2 cells - 32 hour (AID 1224877). Note: nearly all actives have a fitted effect of over 55% in size. Note: potency is the fitted concentration of half-maximal effect. Summed up: as §6
% is set by controls: 0 for no effect and ±100 for the full control effect.

Consider `O=C(Cl)c1c(Cl)c(Cl)c(C(=O)Cl)c(Cl)c1Cl`, for which the Potency entry in assay [1], in assay [2], in assay [3], in [4], in [6] and in assay [7] was “inactive” each time. Also, the Potency entry in assay [8], in assay [9], in [10], in assay [11], in assay [12] and in assay [13] was “inactive” in each case. Also, the Potency result in assay [14], in assay [15], in [16], in assay [17] and in assay [18] was “inactive” each time. The max response in [5] is 8.71% (inactive) and 13.6% (inactive).
In the case of `CC1=CC[C@H]2C[C@@H]1C2(C)C`, the Potency result in assay [1], in assay [2], in assay [3], in assay [4], in assay [6] and in assay [7] was “inactive” in each case. The Potency result in assay [8], in [9], in assay [10], in assay [11], in assay [12] and in assay [13] was “inactive” in each case. Also, the Potency result in assay [14], in assay [15], in assay [16], in [19], in assay [17] and in assay [18] was “inactive” throughout.
As to `NCCc1ccc(O)c(O)c1`, the Potency result in assay [1], in [2], in assay [3], in [4], in [6] and in [9] was “inactive” each time. The Potency result in assay [10], in [11], in assay [12], in [13], in assay [14] and in assay [15] was “inactive” throughout. Moreover, the Potency entry in assay [16], in assay [19], in assay [17] and in assay [18] was “inactive” throughout. Also, the max response in assay [5] is -0.912% (inactive) and 5.76% (inactive).
With `CCCCCCC(C)(C)S`, the Potency entry in assay [1], in assay [2], in assay [3], in assay [4], in assay [6] and in [7] was “inactive” throughout. Besides, the Potency entry in [9], in assay [10], in [11], in assay [12], in assay [13] and in assay [14] was “inactive” throughout. Moreover, the Potency entry in [15], in assay [16], in assay [17] and in assay [18] was “inactive” in each case.
As for `CC[Si](OC(C)=O)(OC(C)=O)OC(C)=O`, the Potency result in assay [1], in assay [2], in [3], in assay [4], in assay [6] and in assay [7] was “inactive” throughout. The Potency result in assay [9], in assay [11], in [12], in assay [13], in assay [14] and in [15] was “inactive” throughout. Further, the Potency result in assay [16], in assay [19], in [17] and in assay [18] was “inactive” throughout.
With `O=S(=O)(Oc1ccc(Cl)cc1Cl)c1ccccc1`, the Potency result in assay [1], in assay [2], in [3], in assay [4], in assay [6] and in [20] was “inactive” each time. Besides, the Potency entry in assay [8], in assay [9], in assay [11], in [12], in assay [13] and in assay [14] was “inactive” in each case. Besides, the Potency entry in assay [15], in assay [16] and in [17] was “inactive” throughout.
For `NCc1cccc(CN)c1`, the Potency result in assay [1], in assay [3], in assay [4], in assay [7], in [20] and in [8] was “inactive” in each case. Besides, the Potency entry in [9], in [10], in assay [12], in assay [13], in assay [14] and in assay [15] was “inactive” in each case. Moreover, the Potency result in [16], in assay [17] and in assay [18] was “inactive” in each case. Further, in assay [5], the max response was -20.2% (inactive) and 8.99% (inactive).
For `CC1=C(/C=C/C(C)=C/C=C/C(C)=C/CO)C(C)(C)CCC1`, the Potency entry in assay [1], in [3], in [4], in assay [6], in [20] and in [9] was “inactive” throughout. Moreover, the Potency entry in [10], in assay [11], in assay [12], in assay [13], in assay [14] and in assay [15] was “inactive” throughout. For the same molecule, the Potency result in [16], in assay [17] and in [18] was “inactive” throughout. Besides, the max response in assay [5] is -27.5% (inactive) and -20.7% (inactive).
On to `CNC[C@H](O)[C@@H](O)[C@H](O)[C@H](O)CO`, for which the Potency result in assay [1], in assay [2], in assay [3], in assay [4], in assay [6] and in [7] was “inactive” in each case. In addition, the Potency result in assay [20], in assay [8], in [9], in assay [10], in assay [11] and in [12] was “inactive” throughout. Besides, the Potency entry in assay [13], in assay [14], in assay [15], in assay [16], in [19] and in [17] was “inactive” throughout. Further, the Potency result in [18] was “inactive”.
Turning to `CCCCCCCCCCCCN`, the Potency entry in [1] is “inactive and 34.7 µM (active)”; in [2] it was “inactive and 49 µM (active)”; in assay [3], “inactive and 38.9 µM (active)”; in [4], “inactive and 21.9 µM (active)”; in assay [20], “inactive and 24.5 µM (active)”; in assay [9], “inactive and 21.9 µM (active)”. The Potency result in assay [11] was “inactive and 43.6 µM (active)”; in assay [13] it was “inactive and 21.9 µM (active)”; in assay [14] it was “inactive and 49 µM (active)”; in assay [15], “inactive and 24.5 µM (active)”; in [16] it was “inactive and 38.9 µM (active)”. The Potency result in assay [10] and in assay [12] was “inactive” in each case.
As for `C=C(C)C(=O)OCCCCCCCCCCCC`, the Potency result in assay [2], in assay [3], in assay [4], in assay [6], in [7] and in [20] was “inactive” in each case. Moreover, the Potency result in [8], in assay [9], in assay [10], in assay [11], in assay [12] and in assay [13] was “inactive” throughout. For the same molecule, the Potency result in [14], in assay [15], in assay [16], in assay [19] and in assay [17] was “inactive” throughout. In assay [5], the max response is 0.0102% (inactive) and 4.38% (inactive).
For the molecule `CC(=O)[C@@]1(O)CC[C@H]2[C@@H]3CCC4=CC(=O)CC[C@]4(C)[C@H]3CC[C@@]21C`, the Potency result in [1], in assay [2], in assay [3], in [4], in assay [6] and in assay [7] was “inactive” each time. The Potency entry in [20], in assay [9], in assay [10], in assay [11], in assay [12] and in assay [13] was “inactive” throughout. Moreover, the Potency result in assay [14], in assay [15], in assay [16], in assay [19] and in assay [17] was “inactive” in each case. For the same molecule, the Potency in [18] was 6.16 µM (active) and 8.49 µM (active).
Regarding `CC1(C)O[C@@H]2C[C@H]3[C@@H]4C[C@H](F)C5=CC(=O)CC[C@]5(C)[C@H]4[C@@H](O)C[C@]3(C)[C@]2(C(=O)CO)O1`, the Potency entry in assay [1], in [2], in assay [3], in assay [4], in [6] and in assay [20] was “inactive” throughout. The Potency result in [11], in assay [14], in assay [15], in assay [16], in assay [19] and in assay [17] was “inactive” throughout. The Potency is 49 µM (active) and inactive in assay [8]; 43.6 µM (active) and inactive in assay [9]; 17.4 µM (active) and 10.7 µM (active) in assay [10]; 38.9 µM (active) and inactive in assay [12]; 43.6 µM (active) and inactive in [13].
